Experimental data taken from PubChem BioAssay (NCI).
Values joined by “and” are separate entries in the source; they are usually repeats but may differ in a detail not shown here. Equal entries are not always repeated. The panel holds about 79,000 compounds, 15% with a hit somewhere; the sample as a whole holds those more often. Some structures have more than one record in an assay (separate samples or runs), and their calls can disagree. Active and inactive are the calls of the source. Rule as the data show it: active = growth inhibition above about 70%; inactive = the rest.

Legend:
[1] = NCI Yeast Anticancer Drug Screen. Data for the rad50 strain (AID 155);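 also: 0% = growth of vehicle-only cultures of the same strain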; conditions: S. cerevisiae rad50 strain growth inhibition, stronger effect = higher value
Method in brief: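 Inhibition values express reduced yeast growth in compound-treated cultures relative to vehicle-treated controls.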

[2] = NCI Yeast Anticancer Drug Screen. Data for the mec2-1 strain (AID 157); conditions: S. cerevisiae mec2-1 strain, stronger effect = higher value
Method in brief: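 Using mec2-1 yeast: add compound, measure growth, express inhibition versus vehicle-treated cultures.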

[3] = NCI Yeast Anticancer Drug Screen. Data for the sgs1 mgt1 strain (AID 161);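 also: 0% = growth of cultures given vehicle only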; conditions: S. cerevisiae sgs1 mgt1 strain, stronger effect = higher value
Method in brief: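 This yeast growth screen uses a strain with defined DNA-repair lesions; compound-treated growth is compared with vehicle-treated growth.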

[4] = NCI Yeast Anticancer Drug Screen. Data for the cln2 rad14 strain (AID 165);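 also: 0% = growth equal to vehicle treated cultures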; conditions: S. cerevisiae cln2 rad14 strain, stronger effect = higher value
Method in brief: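 Yeast strain cln2 rad14, bearing defects in cell cycle control and DNA repair, serves as the test system; values reflect growth inhibition compared with vehicle.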

[5] = NCI Yeast Anticancer Drug Screen. Data for the bub3 strain (AID 167); conditions: S. cerevisiae bub3 mutant strain, stronger effect = higher value
Method in brief: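 Steps: expose the mutant yeast strain to compound; grow alongside vehicle-treated cultures; measure growth; express inhibition against the vehicle cultures.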

[6] = NCI Yeast Anticancer Drug Screen. Data for the mlh1 rad18 strain (AID 175); conditions: S. cerevisiae mlh1 rad18 strain growth inhibition, stronger effect = higher value
Method in brief: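 Steps: expose repair-defective yeast to compound; measure growth; express inhibition against vehicle-treated controls.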

[7] = at 5.0 µM (retest, dose inferred, filed as 0.5)
[8] = at 50.0 µM (retest, dose inferred, filed as 5.0)

SMILES	growth inhibition [1, 7]	growth inhibition [1, 8]	growth inhibition [2, 7]	growth inhibition [2, 8]	growth inhibition [3, 7]	growth inhibition [3, 8]	growth inhibition [4, 7]	growth inhibition [4, 8]	growth inhibition [5, 7]	growth inhibition [5, 8]	growth inhibition [6, 7]	growth inhibition [6, 8]	growth inhibition ([1]; at 50.0 µM)	growth inhibition ([2]; at 50.0 µM)	growth inhibition ([3]; at 50.0 µM)	growth inhibition ([4]; at 50.0 µM)	growth inhibition ([5]; at 50.0 µM)	growth inhibition ([6]; at 50.0 µM)
O=Cc1ccc(O)c(O)c1O	-7% (inactive)	66% (inactive)	-3% (inactive)	54% (inactive)	-6% (inactive)	35% (inactive)	0% (inactive)	36% (inactive)	9% (inactive)	73% (active)	-30% (inactive)	86% (active)						
CCCCCCN(CCCCCC)CCCCCCCCCCCO	15% (inactive)	98% (active)	7% (inactive)	98% (active)	10% (inactive)	99% (active)	12% (inactive)	98% (active)	16% (inactive)	99% (active)	11% (inactive)	94% (active)						
CCOC(=O)C(NC(C)=O)C(=O)c1ccccc1 (stereo unspecified)	-3% (inactive)	6% (inactive)	-3% (inactive)	-4% (inactive)	0% (inactive)	-1% (inactive)	11% (inactive)	-4% (inactive)	2% (inactive)	-1% (inactive)	-35% (inactive)	-6% (inactive)						
C=CCCCCCCCCC(=O)NN	18% (inactive)	92% (active)	-1% (inactive)	79% (active)	15% (inactive)	92% (active)	-8% (inactive)	81% (active)	0% (inactive)	85% (active)	-25% (inactive)	91% (active)						
COc1ccc(N=NC(C#N)C#N)cc1	32% (inactive)	95% (active)	6% (inactive)	97% (active)	24% (inactive)	98% (active)	2% (inactive)	96% (active)	1% (inactive)	98% (active)	-10% (inactive)	96% (active)						
CC(C)CNC(=O)C(C)O (stereo unspecified)	13% (inactive)	88% (active)	2% (inactive)	18% (inactive)	4% (inactive)	40% (inactive)	2% (inactive)	14% (inactive)	0% (inactive)	7% (inactive)	12% (inactive)	40% (inactive)						
O=c1c2ccccc2ncn1O	-1% (inactive)	93% (active)	1% (inactive)	54% (inactive)	8% (inactive)	98% (active)	10% (inactive)	21% (inactive)	5% (inactive)	89% (active)	-12% (inactive)	81% (active)						
CCC(CC)(c1ccccc1)C(O)c1ccccc1 (stereo unspecified)	11% (inactive)	94% (active)	-1% (inactive)	98% (active)	6% (inactive)	98% (active)	7% (inactive)	95% (active)	6% (inactive)	94% (active)	2% (inactive)	96% (active)						
COc1ccc(Cc2c3cc(O)c(=O)cc-3ccn2C)cc1OC													2.75% (inactive) and 47.7% (inactive)	14.2% (inactive) and 24.5% (inactive)	23.4% (inactive) and 22.3% (inactive)	32.2% (inactive) and 8.35% (inactive)	29.2% (inactive) and 5.5% (inactive)	
CC(=O)Oc1c(Br)cc(Br)cc1C(OC(C)=O)OC(C)=O	20% (inactive)	96% (active)	8% (inactive)	87% (active)	19% (inactive)	99% (active)	3% (inactive)	52% (inactive)	6% (inactive)	99% (active)	-5% (inactive)	93% (active)						
S=c1sc2ccccc2n1CCNc1ccccc1	8% (inactive)	90% (active)	-3% (inactive)	73% (active)	4% (inactive)	98% (active)	7% (inactive)	25% (inactive)	6% (inactive)	92% (active)	-10% (inactive)	64% (inactive)						
O=[N+]([O-])c1ccc2nc3ccccc3[n+]([O-])c2c1	25% (inactive)	99% (active)	19% (inactive)	99% (active)			-1% (inactive)	99% (active)	50% (inactive)	100% (active)	38% (inactive)	99% (active)						
CCC(=O)c1ccc([N+](=O)[O-])o1	12% (inactive)	97% (active)	5% (inactive)	99% (active)	13% (inactive)	100% (active)	-6% (inactive)	99% (active)	13% (inactive)	100% (active)	3% (inactive)	98% (active)						
CCCCN(CCCC)C(=O)C(C)OC(C)=O (stereo unspecified)	0% (inactive)	25% (inactive)			-3% (inactive)	6% (inactive)	10% (inactive)	1% (inactive)	-2% (inactive)	-8% (inactive)	-38% (inactive)	8% (inactive)						
COc1ccc(C(N)=O)cc1	14% (inactive)	2% (inactive)	-3% (inactive)	0% (inactive)	-5% (inactive)	3% (inactive)	-3% (inactive)	-11% (inactive)	-6% (inactive)	-5% (inactive)	16% (inactive)	24% (inactive)						
CCCCC(CC)CNC(=O)CI (stereo unspecified)	11% (inactive)	66% (inactive)	-2% (inactive)	22% (inactive)	6% (inactive)	73% (active)	9% (inactive)	6% (inactive)	9% (inactive)	76% (active)	-13% (inactive)	51% (inactive)						

SMILES	growth inhibition [1, 7]	growth inhibition [1, 8]	growth inhibition [2, 7]	growth inhibition [2, 8]	growth inhibition [3, 7]	growth inhibition [3, 8]	growth inhibition [4, 7]	growth inhibition [4, 8]	growth inhibition [5, 7]	growth inhibition [5, 8]	growth inhibition [6, 7]	growth inhibition [6, 8]	growth inhibition ([1]; at 50.0 µM)	growth inhibition ([2]; at 50.0 µM)	growth inhibition ([3]; at 50.0 µM)	growth inhibition ([4]; at 50.0 µM)	growth inhibition ([5]; at 50.0 µM)	growth inhibition ([6]; at 50.0 µM)
O=[N+]([O-])c1ccc(Cc2ccccc2)cc1													-2.8% (inactive) and -37.1% (inactive)	-32.1% (inactive) and -23.9% (inactive)	7.7% (inactive) and -11.6% (inactive)	3.2% (inactive) and -9.15% (inactive)	13.8% (inactive) and -11.9% (inactive)	-30.9% (inactive) and -14.7% (inactive)
CCSC(=O)c1ccc([N+](=O)[O-])o1	20% (inactive)	99% (active)	6% (inactive)	100% (active)	31% (inactive)	100% (active)	9% (inactive)	99% (active)	13% (inactive)	100% (active)	-9% (inactive)	99% (active)						
CC(C)(C)S(=O)(=O)O.[Ag]	99% (active)	99% (active)	100% (active)	99% (active)	100% (active)	100% (active)			100% (active)	99% (active)	99% (active)	99% (active)						
CN(C)CC1CCCC1=O (stereo unspecified)													7.15% (inactive) and 1.25% (inactive)	-0.95% (inactive) and -7.1% (inactive)	5.8% (inactive) and -22.7% (inactive)	1.75% (inactive) and 8.6% (inactive)	-0.75% (inactive) and 8.25% (inactive)	4.6% (inactive) and 11.3% (inactive)
C1CCC(CCCc2nn[nH]n2)CC1	20% (inactive)	53% (inactive)	-1% (inactive)	64% (inactive)	-2% (inactive)	51% (inactive)	1% (inactive)	44% (inactive)	1% (inactive)	78% (active)	13% (inactive)	61% (inactive)						
COc1ccc(-c2cc(-c3ccco3)c(C#N)c(=O)n2C2OC(COC(C)=O)C(OC(C)=O)C(OC(C)=O)C2OC(C)=O)cc1 (stereo unspecified)													8.3% (inactive) and -23% (inactive)	12.3% (inactive) and 1.9% (inactive)	23.9% (inactive) and 4% (inactive)	42.2% (inactive) and 8.8% (inactive)	16.8% (inactive) and -2.2% (inactive)	
COc1cc(NCCCNc2c3ccc(Cl)cc3nc3ccc(OC)cc23)c2ncccc2c1													-3.5% (inactive) and 79.2% (active)	-13.9% (inactive) and 24% (inactive)	8.15% (inactive) and 70% (active)	-0.35% (inactive) and 54.1% (inactive)	-18.2% (inactive) and 50.2% (inactive)	-4.6% (inactive) and 85.9% (active)
CC(=O)O[C@H]1C(=O)[C@@]2(C)C(C(OC(=O)c3ccccc3)[C@]3(O)CC(OC(=O)[C@H](OC(=O)CCC(=O)O)C(NC(=O)c4ccccc4)c4ccccc4)C(C)=C1C3(C)C)C1(OC(C)=O)COC1C[C@@H]2O (stereo partly specified)													12.9% (inactive) and 26.6% (inactive)	10.1% (inactive) and 18.2% (inactive)	-19.2% (inactive) and -19.7% (inactive)	-15.8% (inactive) and -13.2% (inactive)	-6.95% (inactive) and -15.3% (inactive)	
Nc1ncnc2c(C3OC(CO)C(O)C3O)c[nH]c12 (stereo unspecified)	26% (inactive)	92% (active)			35% (inactive)	96% (active)	28% (inactive)	82% (active)	45% (inactive)	94% (active)	36% (inactive)	94% (active)			89% (active)	88.2% (active)	71.1% (active)	
C(CCc1nn[nH]n1)CCC1CCCCC1	13% (inactive)	98% (active)			11% (inactive)	95% (active)	19% (inactive)	97% (active)			-16% (inactive)	97% (active)						
O=c1[nH]c(CCc2ccccc2)nc2ccccc12													-5.1% (inactive) and -47.5% (inactive)	7.85% (inactive) and -42.1% (inactive)	-7.2% (inactive) and -23.5% (inactive)	-38% (inactive) and -11.1% (inactive)	-26.8% (inactive) and -31.9% (inactive)	-2.8% (inactive) and -4.05% (inactive)
O=C(O)/C=C/c1c2ccc(=O)cc-2oc2cc(O)ccc12													-9.9% (inactive) and 0.5% (inactive)	-21.8% (inactive) and 29.6% (inactive)	15.1% (inactive) and 17.6% (inactive)	21.2% (inactive) and 7.05% (inactive)	-8.15% (inactive) and 17.1% (inactive)	4.65% (inactive) and -5.95% (inactive)
Cc1ccc2[nH]cc(CC(=O)O)c2c1	95% (active)	99% (active)	97% (active)	100% (active)	99% (active)	100% (active)	42% (inactive)	99% (active)	99% (active)	100% (active)	85% (active)	99% (active)						
O=c1[nH]c(=O)n(C2OC(CO)C(O)C2O)c2ncncc12 (stereo unspecified)													3.15% (inactive) and 12.4% (inactive)	5.7% (inactive) and 4.75% (inactive)	31.2% (inactive) and -0.75% (inactive)	4.9% (inactive) and 8.8% (inactive)	16.4% (inactive) and -30.4% (inactive)	-39.8% (inactive) and -25.5% (inactive)
O=C(O)/C=C\C(=O)NNc1ccccc1	12% (inactive)	96% (active)	-2% (inactive)	95% (active)	5% (inactive)	98% (active)	10% (inactive)	82% (active)	14% (inactive)	99% (active)	-7% (inactive)	94% (active)						
